Records with an inconclusive call do not appear. A call without a number means that no potency is given here. Values without a mark were called inactive. Calls of active or inactive are those of the source. Calls follow the shape of the dose curve; as a rule, active = well fitted inhibition curve with a large enough effect; inconclusive = small, poorly fitted or top-dose-only effect; inactive = flat fitted curve, though single readings scatter.
Potency is read from the fitted curve at half-maximal effect.

The first test has as its system HaCat. Description: Cytotoxic Profiling of Annotated Libraries Using Quantitative High-Throughput Screening (AID 1296008). Also: nearly all actives have a fitted effect of over 60% in size. Conditions: Five cell lines viability, CellTiter-Glo ATP luminescence, 48-72 h; max response: hits give low values. The procedure, abridged: (§1)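 Cells exposed to compounds for 48 or 72 hr at 37 degrees Celsius. Viability read as ATP-coupled luminescence with CellTiter-Glo after 10 min at room temperature.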
In the case of `O=C(OC1CN2CCC1CC2)N1CCc2ccccc2C1c1ccccc1` (stereo not drawn), the compound was classed as inactive.
Same read-out and setting: with `CN1CCN(C2=Nc3ccccc3Nc3ccc(Cl)cc32)CC1` the entry was “inactive”; with `COC(=O)c1ccnc(-c2cc(C(=O)Nc3ccc(C4(N)CC4)cc3)ccn2)c1`, “inactive”.
As to `CCC(C)C(=O)Oc1cc(C)ccc1C1(COC(=O)C(C)C)CO1` (stereo not drawn), the compound was classed as inactive.
The same measure, in the same setting: in the case of `NC(=O)c1cccc2[nH]c(-c3ccc(C4CCCN4)cc3F)nc12` (stereo not drawn) it was “inactive”.
Same read-out and setting: with `C=C1CCC2C(C)(C)CCCC2(C)C1CC/C(C)=C\CO` (stereo not drawn) the entry was “inactive”.
On the same count and under the same terms, with `CCOC(=O)N1CCC(N2CCC[C@@H](NC(=O)c3ccccc3C)C2)CC1` the entry was “inactive”.
Regarding `COC1C(OC(=O)/C=C/C=C/C=C/C=C/C(=O)O)CCC2(CO2)C1C1(C)OC1CC=C(C)C` (stereo not drawn), the max response was -3.3%.
With `CC(C)S(=O)(=O)c1ccc2nccc(Nc3ccc4scnc4c3)c2c1`, the compound was called inactive.
In the case of `C=C1CCC[C@]2(C)CC/C(=C(/CO)C(=O)OC)C[C@@H]12`, the outcome was inactive.
In the case of `CC(=O)O[C@@H]1CC[C@@]2(C)[C@H](CC[C@@H]3[C@@H]2C[C@H](OC(C)=O)[C@]2(C)[C@@H](C(C)=O)CC[C@@H]32)C1`, the outcome was inactive.
On the same count and under the same terms, with `COc1c(CCC(=O)O)cccc1O[C@@H]1O[C@H](CO)[C@@H](O)[C@H](O)[C@H]1O` the entry was “inactive”; with `Cc1[nH]c2ccccc2c1CCNC(=O)c1cccs1`, “inactive”.
The same measure, in the same setting: in the case of `O=C(O)CSc1cc(NS(=O)(=O)c2ccc(Br)cc2)c2ccccc2c1O` it was “inactive”.
On the same count and under the same terms, in the case of `CN1CCN(C2=Nc3ccccc3Nc3ccc(OS(=O)(=O)C(F)(F)F)cc32)CC1` it was “inactive”; in that of `O=C(NCC1(c2nc(-c3ccccc3)cs2)CCOCC1)c1cccc(-c2noc(C(F)(F)F)n2)c1`, “inactive”; in that of `COc1ccc2nccc(C(=O)CC[C@@H]3CCN(CC#Cc4cc(F)cc(F)c4F)C[C@@H]3C(=O)O)c2c1`, “inactive”.
In the case of `CCOc1nc(NC(=O)Cc2cc(OC)ccc2OC)cc(N)c1C#N`, the compound was called inactive.
As for `COC(=O)C[C@H]1C(C)(C)[C@H](OC(=O)c2ccccc2)C2CC3=C4CC(=O)O[C@@H](c5ccoc5)[C@]4(C)CCC3[C@@]1(C)C2=O` (stereo partly drawn), the result was inactive.
Same read-out and setting: with `C=C1C(=O)OC2/C=C(\C)CC/C=C(\C=O)C(OC)C(OC(=O)C(C)CC)C12` (stereo not drawn) the entry was “inactive”.
Same read-out and setting: in the case of `CCN(CC)CCCCCCNc1cc(OC)cc2c(C)ccnc12` it was “inactive”; in that of `Fc1ccc(N2CCN(CCC3OCCc4ccccc43)CC2)cc1` (stereo not drawn), “inactive”; in that of `C=C(C)C1CCC2(C(=O)O)CCC3(C)C(CCC4C5(C)C(C=O)C(O)C(C)(C)C5CCC43C)C12` (stereo not drawn), “inactive”.
Consider `Cc1csc(N(C(=O)CSc2ccc(-c3ccccc3)nn2)C2CC2)n1`, for which the compound was called inactive.
Take `Cc1c(NC(=O)c2cc3c(s2)CCCC3)cccc1-c1cn(C)c(=O)c(Nc2ccc(C3C(=O)N(C)CCN3C)cc2)n1` (stereo not drawn): the outcome was inactive.
On the same count and under the same terms, with `Cc1cc(CS(=O)(=O)c2ccccc2)cc(OCc2ccc(CN3CCCC3CO)cc2)c1` (stereo not drawn) the entry was “inactive”; with `C=C1CC[C@@H]2[C@](C)(CO)[C@H](O)CC[C@@]2(C)[C@@H]1CC(O)C1=CCOC1=O` (stereo partly drawn), “inactive”.
Still for that read-out and setting: with `COc1ccc([C@H](Cc2ccncc2)c2ccccc2)cc1OC1CCCC1` the entry was “inactive”.

A further test relates to KB-3-1. The description is as above. The settings on record: Five cell lines viability, CellTiter-Glo ATP luminescence, 48-72 h; max response: hits give low values. The procedure, abridged: as §1
As for `COc1ccc(C(=O)O[C@H]2C=COC=C3C=C4C(=O)N(C)C(=S)C(=O)N4[C@@H]32)cc1Oc1cc(C=O)ccc1O`, the call was inactive.
Turning to `Cc1[nH]c(/C=C2\C(=O)Nc3cc(-c4ccccc4)ccc32)c(C)c1CCC(=O)O`, the max response is -8.26%.
For `C=C1CC[C@@H](O)[C@]2(C)CC[C@H]3C(=C)C(=O)O[C@@H]3[C@@H]12`, the result was inactive.
In the case of `COC(=O)c1ccc2c(c1)[nH]c1ncnc(NCCCN3CCCCC3)c12`, the max response is -20.2%.
The same measure, in the same setting: with `CC(C)OC(=O)N1CCC(Oc2ncnc3c2cnn3-c2ccc(S(C)(=O)=O)cc2F)CC1` the figure was -25.6%.
With `C=C1C(=O)OC2C=C(C)CC/C=C(\CO)CC(O)C12` (stereo not drawn), the max response is 5.92%.
The same measure, in the same setting: in the case of `C=C1CC[C@H]2C(=C)CC[C@H]3C(=C)C(=O)O[C@@H]3[C@@H]12` it was -8.05%; in that of `C=C1C(=O)OC2CC(C)C(CCC(C)=O)=CCC12` (stereo not drawn), -13.7%.
Regarding `CN(C)c1cccc(Oc2cnc(Nc3cccc(O)c3)nc2)c1`, the outcome was inactive.
In the case of `CC1OC2OC(=O)C3(C)CC4C5(CO5)C5=CC(=O)OC(C)(C)C5=CC(=O)C4(C)C(C1=O)C23` (stereo not drawn), the outcome was inactive.
In the case of `CN1CC2CN(c3ccc4oc5ccccc5c(=O)c4c3)CC2C1` (stereo not drawn), the max response was -11.6%.
In the case of `NCC(CNc1nc(Nc2cccc(NC(=O)N3CCCC3)c2)ncc1I)C(=O)c1cccs1` (stereo not drawn), the Potency was 11.6 µM (active).
For `O=C(OC1CN2CCC1CC2)N1CCc2ccccc2C1c1ccccc1` (stereo not drawn), the max response was -9.02%.
With `CN1CCN(C2=Nc3ccccc3Nc3ccc(Cl)cc32)CC1`, the max response was -4.21%.
On the same count and under the same terms, with `COC(=O)c1ccnc(-c2cc(C(=O)Nc3ccc(C4(N)CC4)cc3)ccn2)c1` the figure was -6.68%; with `CCC(C)C(=O)Oc1cc(C)ccc1C1(COC(=O)C(C)C)CO1` (stereo not drawn), -3.14%.
`NC(=O)c1cccc2[nH]c(-c3ccc(C4CCCN4)cc3F)nc12` (stereo not drawn): the compound was called inactive.
`C=C1CCC2C(C)(C)CCCC2(C)C1CC/C(C)=C\CO` (stereo not drawn): the max response is 1.75%.
Still for that read-out and setting: with `CCOC(=O)N1CCC(N2CCC[C@@H](NC(=O)c3ccccc3C)C2)CC1` the figure was 8.62%.
With `COC1C(OC(=O)/C=C/C=C/C=C/C=C/C(=O)O)CCC2(CO2)C1C1(C)OC1CC=C(C)C` (stereo not drawn), the compound was classed as inactive.
On the same count and under the same terms, in the case of `CC(C)S(=O)(=O)c1ccc2nccc(Nc3ccc4scnc4c3)c2c1` it was “inactive”.
For the compound `C=C1CCC[C@]2(C)CC/C(=C(/CO)C(=O)OC)C[C@@H]12`, the max response was -2.83%.
On the same count and under the same terms, in the case of `CC(=O)O[C@@H]1CC[C@@]2(C)[C@H](CC[C@@H]3[C@@H]2C[C@H](OC(C)=O)[C@]2(C)[C@@H](C(C)=O)CC[C@@H]32)C1` it was -28.9%; in that of `COc1c(CCC(=O)O)cccc1O[C@@H]1O[C@H](CO)[C@@H](O)[C@H](O)[C@H]1O`, 0.734%.
As for `Cc1[nH]c2ccccc2c1CCNC(=O)c1cccs1`, the compound was called inactive.
Turning to `O=C(O)CSc1cc(NS(=O)(=O)c2ccc(Br)cc2)c2ccccc2c1O`, the Potency was 18.4 µM (active).
`CN1CCN(C2=Nc3ccccc3Nc3ccc(OS(=O)(=O)C(F)(F)F)cc32)CC1`: the max response is -4.68%.
With `O=C(NCC1(c2nc(-c3ccccc3)cs2)CCOCC1)c1cccc(-c2noc(C(F)(F)F)n2)c1`, the max response is -10.2%.
Still for that read-out and setting: with `COc1ccc2nccc(C(=O)CC[C@@H]3CCN(CC#Cc4cc(F)cc(F)c4F)C[C@@H]3C(=O)O)c2c1` the figure was 5.2%.
Same read-out and setting: with `CCOc1nc(NC(=O)Cc2cc(OC)ccc2OC)cc(N)c1C#N` the figure was 7.15%; with `COC(=O)C[C@H]1C(C)(C)[C@H](OC(=O)c2ccccc2)C2CC3=C4CC(=O)O[C@@H](c5ccoc5)[C@]4(C)CCC3[C@@]1(C)C2=O` (stereo partly drawn), 0.65%; with `C=C1C(=O)OC2/C=C(\C)CC/C=C(\C=O)C(OC)C(OC(=O)C(C)CC)C12` (stereo not drawn), -2.57%.
Same read-out and setting: in the case of `CCN(CC)CCCCCCNc1cc(OC)cc2c(C)ccnc12` it was -5.11%.
Consider `Fc1ccc(N2CCN(CCC3OCCc4ccccc43)CC2)cc1` (stereo not drawn), for which the max response is -21.6%.
Consider `C=C(C)C1CCC2(C(=O)O)CCC3(C)C(CCC4C5(C)C(C=O)C(O)C(C)(C)C5CCC43C)C12` (stereo not drawn), for which the outcome was inactive.
As to `Cc1csc(N(C(=O)CSc2ccc(-c3ccccc3)nn2)C2CC2)n1`, the max response is -2.9%.
For the compound `Cc1c(NC(=O)c2cc3c(s2)CCCC3)cccc1-c1cn(C)c(=O)c(Nc2ccc(C3C(=O)N(C)CCN3C)cc2)n1` (stereo not drawn), the compound was classed as inactive.
In the case of `Cc1cc(CS(=O)(=O)c2ccccc2)cc(OCc2ccc(CN3CCCC3CO)cc2)c1` (stereo not drawn), the max response is -16.6%.
As for `C=C1CC[C@@H]2[C@](C)(CO)[C@H](O)CC[C@@]2(C)[C@@H]1CC(O)C1=CCOC1=O` (stereo partly drawn), the compound was classed as inactive.
For the compound `COc1ccc([C@H](Cc2ccncc2)c2ccccc2)cc1OC1CCCC1`, the max response is -4.42%.

Source of the values: PubChem BioAssay (NCATS).
